Data on two molecules can be found in PubChem BioAssay AID2284187 (EPA ToxCast).

Records with an inconclusive call do not appear. The source made the active and inactive calls. The calls were made as follows: active = hit-call score of the fitted dose curve at least 0.9, where 1 is the maximum; inconclusive = response in the unintended direction; inactive = score below 0.9.

Sequence of rat GHB Receptor Antagonism, Tspan17 (gene 306771) (Q4V8E0 whole entry, looked up): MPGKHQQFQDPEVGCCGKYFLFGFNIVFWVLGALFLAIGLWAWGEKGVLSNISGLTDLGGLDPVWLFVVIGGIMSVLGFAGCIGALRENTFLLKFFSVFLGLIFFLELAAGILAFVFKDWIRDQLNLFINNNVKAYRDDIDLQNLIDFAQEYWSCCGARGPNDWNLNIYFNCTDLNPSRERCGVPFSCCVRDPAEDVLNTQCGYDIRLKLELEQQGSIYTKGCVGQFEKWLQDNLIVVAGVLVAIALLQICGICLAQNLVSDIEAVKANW

The target in this experiment is rat GHB Receptor Antagonism, Tspan17 (gene 306771) (UniProt Q4V8E0). Description: ERF_FR_GPCR_rGHB: Eurofins (ERF) G Protein-Coupled Receptor (GPCR) Radioligand Binding LeadHunter Assay for rat GHB Receptor Antagonism. The protocol:
ERF_FR_GPCR_rGHB is a biochemical, single-readout assay that uses extracted gene-proteins in a cell-free assay. Measurements were taken 2 hour after chemical dosing in a 96-well plate. See GHB Rat Binding (Antagonist Radioligand) Assay, Cerep.ERF_FR_GPCR_rGHB is an assay component calculated from the ERF_FR_GPCR_rGHB assay. It is designed to measure radioligand binding using a type of binding reporter as detected by scintillation counting with radiometry technology.Data from the assay component ERF_FR_GPCR_rGHB was analyzed at the assay endpoint, ERF_FR_GPCR_rGHB, in the positive analysis fitting direction relative to DMSO as the negative control and baseline of activity. Using a type of binding reporter, loss-of-signal activity can be used to understand changes in binding as they relate to gene TSPAN17. To generalize the intended target to other relatable targets, this assay endpoint is annotated to the gpcr intended target family, where the subfamily is ghb .
Brain cortex of Wistar derived rats weighing 175 +/- 25 g are used to prepare GHB receptors in potassium buffer pH 6.0. A 1 mg aliquot is incubated with 20 nM [3H] NCS382 for 120 minutes at 4 C. Non-specific binding is estimated in the presence of 1 mM NCS382. Membranes are filtered and washed, the filters are then counted to determine [3H] NCS382 specifically bound. […]
`O=C(/C=C/c1ccc(O)cc1)CC(=O)/C=C/c1ccc(O)cc1`: the AC50 (commonly the concentration at which the activity in the assay is half-maximal) is 1.67 µM (active). For `COc1cc(/C=C/C(=O)CC(=O)/C=C/c2ccc(O)c(OC)c2)ccc1O`, the AC50 was 1.59 µM (active).
